Measurements reported in PubChem BioAssay (Tox21).
Inconclusive results are not listed. The source made the active and inactive calls. Unless noted, calls come from the whole dose curve; as a rule, active = well fitted curve in the direction sought with a large enough effect in the repeat runs; inconclusive = weak or mixed curves; inactive = no such curve, though single readings can be large; an effect the other way counts as inactive or inconclusive.

Key:
[1] = qHTS assay to identify small molecule antagonists of the TGF-beta/Smad signaling pathway - cell viability counter screen (AID 1346824); note: nearly all actives have a fitted effect of over 50% in size
Summary of the method: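 SBE-bla HEK 293T cells were plated overnight at 37 C, then given compounds in DMSO plus TGF-beta1 (added as 0.25 ng/mL solution) for 5 hr. After the bla read, CellTiter-Glo was added to the same wells and luminescence read after 30 min at room temperature.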

[2] = qHTS assay to identify small molecule agonists of the TGF-beta/Smad signaling pathway (AID 1346859; active = well fitted activation curve with a large enough effect in the signal ratio in the repeat runs, not every such curve was filed as active; the % refers to the signal ratio; note: series mostly up to about 77 µM)
Summary of the method: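 Reporter line: HEK 293T with stably integrated SBE-controlled beta-lactamase. Compound exposure lasts 5 hr at 37 C and 5% CO2; substrate loading follows for 2 hr at room temperature, with emission read at 460 and 530 nm.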

[3] = target: Thyrotropin-releasing hormone receptor (Homo sapiens) (UniProt P34981); assay: qHTS assay to identify small molecule antagonists of the thyrotropin-releasing hormone receptor (TRHR) signaling pathway (AID 1346877; active = well fitted inhibition curve with a large enough effect in the repeat runs, not every such curve was filed as active; note: series mostly up to about 51 µM)
Summary of the method: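 Kinetic fluorescence (3 min, 1 s resolution) following stimulation with TRH at 1 nM final; HEK293 cells bearing human TRHR; 5 min compound preincubation at RT; concentration-response over 15 points, triplicates.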

[4] = target: Thyrotropin-releasing hormone receptor (Homo sapiens) (UniProt P34981); assay: qHTS assay to identify small molecule agonists of the thyrotropin-releasing hormone receptor (TRHR) signaling pathway (AID 1346891; calls by dose curve;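 note: HEK293 cells expressing TRHR with calcium dye readout; series mostly up to about 58 µM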)
Summary of the method: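 Cells: TRHR-Hek293, seeded and incubated 18 h. Dye loading: 2 h at 37 °C. Compound added from DMSO stock by pin tool. Read-out: kinetic calcium fluorescence over 3 min.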

[5] = Human pregnane X receptor (PXR) small molecule agonists, qHTS cell viability counter screen (AID 1346977); note: nearly all actives have a fitted effect of over 50% in size
Summary of the method: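 Cytotoxicity counter screen run in the same wells as the PXR luciferase assay, using PXR-Luc HepG2 cells in charcoal-stripped serum medium. Viability: CellTiter-Fluor fluorescence after 24hr compound treatment.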

[6] = Caspase-3/7 induction in HepG2 cells by small molecules, qHTS assay (AID 1346978); note: nearly all actives have a fitted effect of over 15% in size
Summary of the method: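 Wild-type HepG2 cells (2,000/well) were settled 5 h at 37 C, 5% CO2, then exposed to compounds in DMSO for 17 h. Caspase-3/7 activity was read by luminescence 30 min after adding Caspase-Glo 3/7 reagent at room temperature.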

[7] = Caspase-3/7 induction in CHO-K1 cells by small molecules, qHTS cell viability counter screen (AID 1346979); note: nearly all actives have a fitted effect of over 35% in size
Summary of the method: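 Cytotoxicity counter screen run in parallel with the caspase-3/7 assay: CHO-K1 cells, 16hr compound treatment at 37C, then CellTiter-Fluor for 1hr before fluorescence reading.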

[8] = Caspase-3/7 induction in CHO-K1 cells by small molecules, qHTS assay (AID 1346980); note: nearly all actives have a fitted effect of over 15% in size
Summary of the method: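 Wild-type cells were seeded at 1,500 per well and settled 5 hr at 37 C, 5% CO2, then exposed to DMSO-dissolved compounds for 17 hr. Caspase-Glo 3/7 reagent was added, and luminescence was read after 30min at room temperature.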

[9] = Caspase-3/7 induction in HepG2 cells by small molecules, qHTS cell viability counter screen (AID 1346981); note: series mostly up to about 92 µM; nearly all actives have a fitted effect of over 30% in size
Summary of the method: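 In this quantitative HTS counter screen, compounds delivered in DMSO were left on unmodified HepG2 cells for 16 hr at 37 C. Viability was then determined fluorometrically with CellTiter-Fluor, in parallel with caspase-3/7 induction in the same wells.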

[10] = target: Nuclear receptor subfamily 1 group I member 2 (Homo sapiens) (UniProt O75469); assay: Human pregnane X receptor (PXR) small molecule agonists, qHTS assay (AID 1346982); note: nearly all actives have a fitted effect of over 35% in size
Summary of the method: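 Reporter HepG2 cells expressing PXR-Luc are cultured in charcoal-stripped FBS (5%), treated with compounds for 24 hr at 37 C, and assayed by ONE-Glo luminescence after 30 min at room temperature.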

[11] = target: Cytochrome P450 2C19 (Homo sapiens) (UniProt P33261); assay: Cytochrome P450 Family 2 Subfamily C Member 19 (CYP2C19) small molecule antagonists: luciferase reporter qHTS assay (AID 1671197); note: series mostly up to about 120 µM; nearly all actives have a fitted effect of over 65% in size
Summary of the method: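 Relative luminescence units recorded 20 min after the detection reagent stopped a 1 h, 37C CYP2C19 reaction on proluciferin substrate, which was started by NADPH regeneration following 10 min room-temperature compound preincubation; ketoconazole positive control.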

[12] = target: Cytochrome P450 2C9 (Homo sapiens) (UniProt P11712); assay: Cytochrome P450 Family 2 Subfamily C Member 9 (CYP2C9) small molecule antagonists: luciferase reporter qHTS assay (AID 1671198); note: nearly all actives have a fitted effect of over 50% in size; note: potency is the fitted concentration of half-maximal effect
Summary of the method: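 CYP2C9 activity was measured with a P450-Glo proluciferin substrate. Enzyme–substrate mix was held with compound for 10 min at room temperature, then NADPH regeneration solution was added for 1 h at 37C. Luciferin product was read as luminescence.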

[13] = target: Cytochrome P450 1A2 (Homo sapiens) (UniProt P05177); assay: Cytochrome P450 Family 1 Subfamily A Member 2 (CYP1A2) small molecule antagonists: luciferase reporter qHTS assay (AID 1671199); note: nearly all actives have a fitted effect of over 50% in size; note: potency is the fitted concentration of half-maximal effect
Summary of the method: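 Steps: enzyme-substrate mix dispensed; test compounds and furafylline control pinned in; 10 min room temperature; NADPH regeneration solution added, 1 h; reaction stopped with luciferin detection reagent; luminescence read after 20 min.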

[14] = target: Voltage-gated inwardly rectifying potassium channel KCNH2 (Homo sapiens) (UniProt Q12809); assay: Human Ether-a-go-go-Related Gene (hERG) channel small molecule antagonists: fluorescence cell-based qHTS assay (AID 1671200); note: nearly all actives have a fitted effect of over 50% in size; note: potency is the fitted concentration of half-maximal effect
Summary of the method: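 Fluorescence at 540 nm emission (480 nm excitation) was recorded kinetically for 2 min at 1-second intervals once the thallium-containing stimulus reached cells previously loaded with FluxOR II dye.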

[15] = target: Cytochrome P450 3A4 (Homo sapiens) (UniProt P08684); assay: Cytochrome P450 Family 3 Subfamily A Member 4 (CYP3A4) small molecule antagonists: luciferase reporter qHTS assay (AID 1671201)
Summary of the method: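 qHTS, 1536-well. CYP3A4 + proluciferin substrate, cpd 10 min RT → NADPH regen 1 h RT → detection reagent 20 min → luminescence (RLU). Ketoconazole positive control.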

[16] = qHTS assay to identify small molecule agonists of the TGF-beta/Smad signaling pathway - cell viability counter screen (AID 1346829); note: top concentration of the series differs between compounds; nearly all actives have a fitted effect of over 45% in size
Summary of the method: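 Tox21 qHTS format: SBE-bla HEK 293T cells treated with DMSO-dissolved compounds for 5 hr; CellTiter-Glo luminescence after 30 min at room temperature.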

[17] = target: Cytochrome P450 2D6 (Homo sapiens) (UniProt P10635); assay: Cytochrome P450 Family 2 Subfamily D Member 6 (CYP2D6) small molecule antagonists: luciferase reporter qHTS assay (AID 1671196); note: nearly all actives have a fitted effect of over 50% in size; note: potency is the fitted concentration of half-maximal effect
Summary of the method: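 Test chemicals meet CYP2D6 plus proluciferin substrate (10 min, RT); NADPH regenerating solution then drives turnover for 1 h. Detection reagent halts the reaction; luminescence measured after 20 min.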

[18] = target: Nuclear receptor subfamily 1 group I member 2 (Rattus norvegicus) (UniProt Q9R1A7); assay: Rat pregnane X receptor (rPXR) activation by small molecules, qHTS assay (AID 1346983); conditions: rPXR luciferase reporter cells, One-Glo luminescence, 24 h; max activation: active compounds read high; note: nearly all actives have a fitted effect of over 20% in size; note: potency is the fitted concentration of half-maximal effect
Summary of the method: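 Cell-based rPXR luciferase reporter assay, 2,000 cells per well, rested 5hr at 37 C before compound addition in DMSO, then 24 hr at 37 C. One-Glo reagent was added and luminescence read after 30 min at room temperature.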

[19] = target: Nuclear receptor subfamily 1 group I member 2 (Homo sapiens) (UniProt O75469); assay: CYP3A4 induction through human pregnane X receptor (PXR) by small molecules, qHTS assay (AID 1346984); note: nearly all actives have a fitted effect of over 40% in size
Summary of the method: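 Induction measured in HepG2-based DPX-2 cells co-expressing human PXR and a CYP3A4 promoter-driven luciferase. After a 24-hour compound exposure, cells received CYP3A4 luciferin substrate at 3uM final for 3 hours, and light output was then recorded.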

[20] = target: Nuclear receptor subfamily 1 group I member 2 (Homo sapiens) (UniProt O75469); assay: Human pregnane X receptor (PXR) activation by small molecules, qHTS assay (AID 1346985); note: nearly all actives have a fitted effect of over 40% in size
Summary of the method: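 DPX-2 cells (HepG2 co-transfected with a PXR response element and a CYP3A4-promoter luciferase construct) were seeded at 2,000 per well, rested 5 hr at 37C, then exposed to DMSO-dissolved compounds for 24 hr. Activation was read as luciferase luminescence.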
% is set by controls: 0 for no effect and ±100 for the full control effect.

Sequence of Cytochrome P450 2C19 (Homo sapiens) (P33261 whole entry, looked up): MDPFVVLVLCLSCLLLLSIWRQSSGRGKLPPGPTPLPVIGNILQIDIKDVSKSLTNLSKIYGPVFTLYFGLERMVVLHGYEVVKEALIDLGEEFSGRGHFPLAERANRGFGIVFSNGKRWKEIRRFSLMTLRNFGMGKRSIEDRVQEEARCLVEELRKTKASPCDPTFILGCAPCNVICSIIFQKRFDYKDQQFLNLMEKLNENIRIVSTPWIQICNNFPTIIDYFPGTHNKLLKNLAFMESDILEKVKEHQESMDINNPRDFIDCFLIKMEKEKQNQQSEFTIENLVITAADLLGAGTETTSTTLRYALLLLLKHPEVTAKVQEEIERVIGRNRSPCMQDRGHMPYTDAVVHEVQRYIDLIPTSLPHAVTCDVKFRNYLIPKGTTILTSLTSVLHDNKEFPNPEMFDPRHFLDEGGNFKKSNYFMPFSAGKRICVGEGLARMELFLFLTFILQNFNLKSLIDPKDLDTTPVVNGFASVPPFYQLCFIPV
Sequence of Nuclear receptor subfamily 1 group I member 2 (Homo sapiens) (O75469 whole entry, looked up): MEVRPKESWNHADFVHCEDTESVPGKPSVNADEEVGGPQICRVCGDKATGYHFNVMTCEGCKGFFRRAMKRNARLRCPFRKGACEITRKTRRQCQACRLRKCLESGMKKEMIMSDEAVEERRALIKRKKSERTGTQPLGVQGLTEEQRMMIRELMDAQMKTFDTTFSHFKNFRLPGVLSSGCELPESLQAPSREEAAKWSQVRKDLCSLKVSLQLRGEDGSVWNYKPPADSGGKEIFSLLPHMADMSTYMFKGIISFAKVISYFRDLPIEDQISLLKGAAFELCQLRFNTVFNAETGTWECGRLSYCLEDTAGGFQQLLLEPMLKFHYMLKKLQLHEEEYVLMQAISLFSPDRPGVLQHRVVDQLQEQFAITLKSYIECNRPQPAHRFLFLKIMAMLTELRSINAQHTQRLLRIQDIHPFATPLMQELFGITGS
Sequence of Cytochrome P450 3A4 (Homo sapiens) (P08684 whole entry, looked up): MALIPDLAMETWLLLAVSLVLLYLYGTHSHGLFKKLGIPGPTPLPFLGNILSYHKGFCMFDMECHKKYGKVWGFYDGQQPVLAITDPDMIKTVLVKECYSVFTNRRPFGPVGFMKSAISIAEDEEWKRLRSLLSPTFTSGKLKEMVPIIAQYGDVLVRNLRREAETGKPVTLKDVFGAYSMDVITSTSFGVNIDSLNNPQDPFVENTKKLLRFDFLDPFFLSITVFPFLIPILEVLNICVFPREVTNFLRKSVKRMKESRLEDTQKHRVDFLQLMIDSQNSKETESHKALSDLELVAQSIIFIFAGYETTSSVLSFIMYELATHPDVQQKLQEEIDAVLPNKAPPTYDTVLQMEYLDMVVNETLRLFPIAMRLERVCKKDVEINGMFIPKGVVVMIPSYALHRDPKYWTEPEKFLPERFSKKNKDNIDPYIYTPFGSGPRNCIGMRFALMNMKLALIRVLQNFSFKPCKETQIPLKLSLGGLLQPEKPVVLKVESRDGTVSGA
Sequence of Cytochrome P450 2C9 (Homo sapiens) (P11712 whole entry, looked up): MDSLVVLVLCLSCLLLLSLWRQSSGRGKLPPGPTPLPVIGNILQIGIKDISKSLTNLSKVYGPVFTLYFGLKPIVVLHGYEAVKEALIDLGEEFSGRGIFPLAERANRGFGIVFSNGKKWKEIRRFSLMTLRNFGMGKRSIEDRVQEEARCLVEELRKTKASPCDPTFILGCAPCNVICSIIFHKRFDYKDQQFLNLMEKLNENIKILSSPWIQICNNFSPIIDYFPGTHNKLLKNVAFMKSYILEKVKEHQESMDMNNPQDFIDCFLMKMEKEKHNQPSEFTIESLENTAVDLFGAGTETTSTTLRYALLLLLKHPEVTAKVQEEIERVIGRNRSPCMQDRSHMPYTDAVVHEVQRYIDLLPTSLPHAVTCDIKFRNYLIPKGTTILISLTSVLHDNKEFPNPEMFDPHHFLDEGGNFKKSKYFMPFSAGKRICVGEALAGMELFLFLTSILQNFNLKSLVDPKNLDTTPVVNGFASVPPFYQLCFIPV
Sequence of Cytochrome P450 1A2 (Homo sapiens) (P05177 whole entry, looked up): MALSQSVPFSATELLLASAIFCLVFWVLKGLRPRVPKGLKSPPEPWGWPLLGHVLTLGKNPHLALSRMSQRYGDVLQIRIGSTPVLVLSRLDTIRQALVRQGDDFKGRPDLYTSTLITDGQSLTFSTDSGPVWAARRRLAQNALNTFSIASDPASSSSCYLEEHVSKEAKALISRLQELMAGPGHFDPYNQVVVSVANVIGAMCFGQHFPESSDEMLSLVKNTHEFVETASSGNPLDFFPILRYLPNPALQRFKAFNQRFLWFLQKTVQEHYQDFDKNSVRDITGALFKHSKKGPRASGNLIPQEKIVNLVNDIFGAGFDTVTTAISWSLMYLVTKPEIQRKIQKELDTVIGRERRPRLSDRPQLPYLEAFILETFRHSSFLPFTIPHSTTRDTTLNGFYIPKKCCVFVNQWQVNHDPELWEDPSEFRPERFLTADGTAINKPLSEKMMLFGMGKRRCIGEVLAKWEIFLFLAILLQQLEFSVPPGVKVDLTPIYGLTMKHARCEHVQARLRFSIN
Sequence of Cytochrome P450 2D6 (Homo sapiens) (P10635 whole entry, looked up): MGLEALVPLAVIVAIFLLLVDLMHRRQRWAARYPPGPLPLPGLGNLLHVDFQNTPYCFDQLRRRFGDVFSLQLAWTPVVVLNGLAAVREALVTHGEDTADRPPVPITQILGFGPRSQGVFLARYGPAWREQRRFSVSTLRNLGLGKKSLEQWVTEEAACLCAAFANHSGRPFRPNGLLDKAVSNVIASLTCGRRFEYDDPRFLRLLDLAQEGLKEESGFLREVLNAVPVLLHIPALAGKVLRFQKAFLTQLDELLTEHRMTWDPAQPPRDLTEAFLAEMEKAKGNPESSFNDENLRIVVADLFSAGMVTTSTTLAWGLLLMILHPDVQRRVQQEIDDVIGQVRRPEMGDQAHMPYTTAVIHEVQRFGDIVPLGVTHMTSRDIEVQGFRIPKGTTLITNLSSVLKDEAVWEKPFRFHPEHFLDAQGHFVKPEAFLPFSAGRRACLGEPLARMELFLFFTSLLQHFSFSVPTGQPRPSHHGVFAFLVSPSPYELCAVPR
Sequence of Thyrotropin-releasing hormone receptor (Homo sapiens) (P34981 whole entry, looked up): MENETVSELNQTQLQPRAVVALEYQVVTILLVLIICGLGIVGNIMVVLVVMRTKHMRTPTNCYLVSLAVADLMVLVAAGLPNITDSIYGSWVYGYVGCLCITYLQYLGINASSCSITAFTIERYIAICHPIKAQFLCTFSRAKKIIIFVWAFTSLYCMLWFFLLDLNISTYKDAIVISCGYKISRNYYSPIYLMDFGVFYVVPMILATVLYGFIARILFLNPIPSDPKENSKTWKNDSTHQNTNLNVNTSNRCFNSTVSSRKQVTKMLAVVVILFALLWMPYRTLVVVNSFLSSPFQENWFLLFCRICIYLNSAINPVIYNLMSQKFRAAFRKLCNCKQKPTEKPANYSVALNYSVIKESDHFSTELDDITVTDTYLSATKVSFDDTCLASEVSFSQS
Sequence of Voltage-gated inwardly rectifying potassium channel KCNH2 (Homo sapiens) (Q12809 whole entry, looked up): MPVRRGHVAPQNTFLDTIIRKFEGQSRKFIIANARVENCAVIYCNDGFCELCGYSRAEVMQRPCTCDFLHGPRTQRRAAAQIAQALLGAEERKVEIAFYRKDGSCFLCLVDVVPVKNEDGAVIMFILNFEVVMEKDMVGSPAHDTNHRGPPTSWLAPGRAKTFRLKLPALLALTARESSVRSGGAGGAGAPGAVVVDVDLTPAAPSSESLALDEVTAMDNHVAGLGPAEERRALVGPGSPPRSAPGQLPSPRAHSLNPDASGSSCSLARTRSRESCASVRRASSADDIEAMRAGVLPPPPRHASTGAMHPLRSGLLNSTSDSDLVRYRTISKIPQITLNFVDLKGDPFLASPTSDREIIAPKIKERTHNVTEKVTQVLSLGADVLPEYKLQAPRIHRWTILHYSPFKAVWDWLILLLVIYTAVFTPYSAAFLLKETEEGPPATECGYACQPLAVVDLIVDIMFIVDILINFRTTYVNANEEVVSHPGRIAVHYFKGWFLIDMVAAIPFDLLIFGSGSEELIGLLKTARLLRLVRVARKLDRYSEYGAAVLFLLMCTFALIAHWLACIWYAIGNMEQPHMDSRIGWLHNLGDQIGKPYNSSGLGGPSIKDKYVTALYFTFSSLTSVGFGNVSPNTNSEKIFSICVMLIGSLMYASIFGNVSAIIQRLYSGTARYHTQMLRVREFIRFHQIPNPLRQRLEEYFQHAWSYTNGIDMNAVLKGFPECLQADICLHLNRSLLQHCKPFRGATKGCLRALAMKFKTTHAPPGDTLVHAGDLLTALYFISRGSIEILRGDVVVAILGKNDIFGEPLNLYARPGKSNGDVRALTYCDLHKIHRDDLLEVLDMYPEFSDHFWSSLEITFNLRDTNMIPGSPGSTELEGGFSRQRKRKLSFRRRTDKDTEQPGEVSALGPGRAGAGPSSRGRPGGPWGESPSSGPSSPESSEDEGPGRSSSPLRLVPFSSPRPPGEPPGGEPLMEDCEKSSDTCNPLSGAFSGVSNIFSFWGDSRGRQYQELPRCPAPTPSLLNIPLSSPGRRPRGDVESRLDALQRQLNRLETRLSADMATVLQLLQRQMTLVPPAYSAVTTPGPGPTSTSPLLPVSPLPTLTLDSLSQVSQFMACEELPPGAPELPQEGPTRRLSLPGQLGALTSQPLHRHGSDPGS
Sequence of Nuclear receptor subfamily 1 group I member 2 (Rattus norvegicus) (Q9R1A7 whole entry, looked up): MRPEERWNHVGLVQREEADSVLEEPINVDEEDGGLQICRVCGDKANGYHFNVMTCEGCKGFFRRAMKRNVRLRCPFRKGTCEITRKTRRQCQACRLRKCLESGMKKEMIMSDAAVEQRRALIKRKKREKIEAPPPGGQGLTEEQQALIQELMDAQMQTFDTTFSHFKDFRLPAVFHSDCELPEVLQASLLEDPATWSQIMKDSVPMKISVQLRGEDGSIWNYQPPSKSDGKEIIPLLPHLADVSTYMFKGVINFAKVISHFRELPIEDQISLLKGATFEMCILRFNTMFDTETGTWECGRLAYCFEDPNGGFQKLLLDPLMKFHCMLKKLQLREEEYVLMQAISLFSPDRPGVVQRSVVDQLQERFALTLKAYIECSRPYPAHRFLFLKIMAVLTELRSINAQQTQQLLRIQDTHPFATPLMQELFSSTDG

Cc1nc([N+](=O)[O-])cn1-c1ccc([N+](=O)[O-])cc1
inactive: outcome [1] | outcome [2] | outcome [3] | outcome [4] | Potency [5] | outcome [6] | Potency [7] | outcome [8] | Potency [9] | Potency [10] | Potency [11] | Potency [12] | Potency [13] | Potency [14] | Potency [15]

CC(=O)/C=C/c1ccco1
inactive: outcome [1] | outcome [16] | outcome [3] | outcome [4] | Potency [5] | Potency [7] | outcome [8] | Potency [9] | Potency [10] | Potency [17] | Potency [11] | Potency [12] | Potency [14] | Potency [15]

Cc1nc2n(c(=O)c1CCN1CCC(C(=O)c3ccc(F)cc3)CC1)CCS2
inactive: outcome [1] | outcome [16] | outcome [3] | outcome [4] | outcome [6] | outcome [8] | Potency [10] | Potency [11]
active: Potency [17] 0.49 µM | Potency [14] 9.52 µM

C[CH2][Ge]([Cl])([CH2]C)[CH2]C
inactive: outcome [1] | outcome [16] | outcome [3] | outcome [4] | Potency [5] | outcome [6] | Potency [7] | outcome [8] | Potency [9] | Potency [10] | Potency [17] | Potency [11] | Potency [12] | Potency [13] | Potency [14] | Potency [15]

C[C@@H]1C[C@H]2[C@@H]3C[C@H](F)C4=CC(=O)C=C[C@]4(C)[C@@]3(F)[C@@H](O)C[C@]2(C)[C@@]1(O)C(=O)CO
active: Potency [18] 1.41 µM
inactive: outcome [1] | outcome [16] | outcome [3] | outcome [4] | Potency [5] | outcome [6] | Potency [7] | outcome [8] | Potency [9]

Cc1oc(=O)oc1CN1CCN(c2cc3c(cc2F)c(=O)c(C(=O)O)c2n3C(C)S2)CC1 (stereo not given)
inactive: outcome [1] | outcome [16] | outcome [4] | Potency [5] | outcome [6] | Potency [7] | outcome [8] | Potency [9] | max activation [18] -2.98% | outcome [19] | Potency [20] | Potency [17] | Potency [11] | Potency [12] | Potency [13] | Potency [14] | Potency [15]

CCCCCCCCCOCC1CO1 (stereo not given)
active: Potency [12] 82.8 µM
inactive: outcome [1] | outcome [16] | Potency [5] | outcome [6] | Potency [7] | outcome [8] | Potency [9] | Potency [14]

Cc1cccc(C(=O)O)c1[N+](=O)[O-]
active: Potency [17] 31.8 µM | Potency [13] 63.4 µM
inactive: outcome [1] | outcome [2] | outcome [3] | outcome [4] | Potency [5] | outcome [6] | Potency [7] | outcome [8] | Potency [9] | Potency [10] | Potency [11] | Potency [14]
